About 79,000 compounds went through this panel and 15% of them were active in at least one assay; those are over-represented in the sample as a whole. Calls of active or inactive are those of the source. Cut-off read from the data, not from the text of the source: active = growth inhibition above about 70%; inactive = the rest.
Key:
[1] = NCI Yeast Anticancer Drug Screen. Data for the rad50EPP+ strain (AID 151);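 note: 0% = growth of vehicle-treated control cultures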; conditions: S. cerevisiae rad50 mutant strain, stronger effect = higher value
In short: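 Measured: growth inhibition of rad50EPP+ yeast. Reference: vehicle-treated controls. Screen uses strains with defined genetic alterations in DNA damage repair or cell cycle control.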

[2] = NCI Yeast Anticancer Drug Screen. Data for the mgt1 strain (AID 153); conditions: S. cerevisiae mgt1 mutant growth inhibition, stronger effect = higher value
In short: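 Compounds were applied to mgt1 mutant yeast, and growth was then compared against vehicle-treated control cultures to give percent inhibition.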

[3] = NCI Yeast Anticancer Drug Screen. Data for the rad50 strain (AID 155);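 note: 0% = growth of vehicle-only cultures of the same strain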; conditions: S. cerevisiae rad50 strain growth inhibition, stronger effect = higher value
In short: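 Yeast carrying a defined DNA repair defect were exposed to test compounds, and growth was compared with vehicle-treated controls to give percent inhibition.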

[4] = NCI Yeast Anticancer Drug Screen. Data for the mec2-1 strain (AID 157); conditions: S. cerevisiae mec2-1 strain, stronger effect = higher value
In short: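 Compounds were applied to mec2-1 yeast cells. Their growth was then compared with that of vehicle-treated cultures to give growth inhibition.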

[5] = NCI Yeast Anticancer Drug Screen. Data for the rad14 strain (AID 159);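 note: 0% = growth of vehicle-treated control cultures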; conditions: S. cerevisiae rad14 strain growth inhibition, stronger effect = higher value
In short: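 Yeast cells carrying a defined DNA-repair defect were exposed to compounds, and growth inhibition was calculated relative to vehicle-treated control cultures.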

[6] = NCI Yeast Anticancer Drug Screen. Data for the sgs1 mgt1 strain (AID 161);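 note: 0% = growth of cultures given vehicle only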; conditions: S. cerevisiae sgs1 mgt1 strain, stronger effect = higher value
In short: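 Growth of a repair-deficient yeast mutant was monitored after compound treatment and expressed as inhibition relative to vehicle-treated cultures.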

[7] = NCI Yeast Anticancer Drug Screen. Data for the CLN2oe strain (AID 163);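 note: 0% = growth of vehicle-only control cultures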; conditions: S. cerevisiae CLN2oe strain, stronger effect = higher value
In short: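 Cells of an engineered yeast line with disturbed cell-cycle regulation are treated with compound. Inhibition of growth is then calculated relative to the vehicle-treated reference.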

[8] = NCI Yeast Anticancer Drug Screen. Data for the cln2 rad14 strain (AID 165);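 note: 0% = growth equal to vehicle treated cultures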; conditions: S. cerevisiae cln2 rad14 strain, stronger effect = higher value
In short: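 Strain: cln2 rad14 yeast, altered in cell cycle control and DNA damage repair. Read-out: growth inhibition vs vehicle.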

[9] = NCI Yeast Anticancer Drug Screen. Data for the bub3 strain (AID 167); conditions: S. cerevisiae bub3 mutant strain, stronger effect = higher value
In short: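 Compounds were applied to a genetically altered yeast strain carrying a cell-cycle control defect. Growth inhibition was scored against vehicle-treated controls.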

[10] = NCI Yeast Anticancer Drug Screen. Data for the wt2 strain (AID 169);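 note: 0% = growth of vehicle-treated yeast cultures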; conditions: S. cerevisiae wt2 strain growth inhibition, stronger effect = higher value
In short: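 Growth of compound-treated yeast is measured and expressed as inhibition relative to vehicle-only controls.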

[11] = NCI Yeast Anticancer Drug Screen. Data for the mlh1 strain (AID 171);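 note: 0% = growth of vehicle-treated control cultures of the same strain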; conditions: S. cerevisiae mlh1 strain growth inhibition, stronger effect = higher value
In short: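 Test agents were incubated with yeast bearing a defined DNA damage repair or cell cycle control alteration; values are growth inhibition normalised to vehicle-treated cultures.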

[12] = NCI Yeast Anticancer Drug Screen. Data for the sgs1 strain (AID 173);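 note: 0% = growth of vehicle-only control cultures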; conditions: S. cerevisiae sgs1 mutant, stronger effect = higher value
In short: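 Strain with an altered DNA repair or cell cycle pathway exposed to compound. Growth then measured. Value = inhibition versus vehicle control.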

[13] = NCI Yeast Anticancer Drug Screen. Data for the mlh1 rad18 strain (AID 175); conditions: S. cerevisiae mlh1 rad18 strain growth inhibition, stronger effect = higher value
In short: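 A repair-deficient yeast strain is exposed to test compound, and growth is scored relative to vehicle-treated controls.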

[14] = at 5.0 µM (retest, dose inferred, filed as 0.5)
[15] = at 50.0 µM (retest, dose inferred, filed as 5.0)

Measured: growth inhibition

CCCCOc1ccc(Nc2c3ccccc3nc3ccccc23)cc1
active: [1]; at 3.7 µM 71% | [1]; at 11.0 µM 91% | [1]; at 33.0 µM 94% | [1]; at 100.0 µM 78% | [2]; at 11.0 µM 86% | [2]; at 33.0 µM 99% | [2]; at 100.0 µM 78% | [3]; at 3.7 µM 79% | [3]; at 11.0 µM 93% | [3]; at 33.0 µM 98% | [3]; [15] 96% | [3]; at 50.0 µM 90.7% | [3]; at 100.0 µM 85% | [4]; at 33.0 µM 97% | [4]; [15] 89% | [4]; at 50.0 µM 88% | [4]; at 100.0 µM 73% | [5]; at 33.0 µM 97% | [6]; [15] 94% | [6]; at 50.0 µM 91.3% | [7]; at 11.0 µM 72% | [7]; at 33.0 µM 98% | [7]; at 100.0 µM 76% | [8]; at 50.0 µM 88.8% | [9]; at 33.0 µM 99% | [9]; [15] 98% | [9]; at 50.0 µM 86.8% | [10]; at 11.0 µM 75% | [10]; at 33.0 µM 98% | [10]; at 100.0 µM 78% | [11]; at 33.0 µM 98% | [11]; at 100.0 µM 74% | [12]; at 11.0 µM 87% | [12]; at 33.0 µM 98% | [12]; at 100.0 µM 82% | [13]; [15] 92% | [13]; at 50.0 µM 87%
inactive: [1]; at 1.2 µM 13% | [2]; at 1.2 µM -27% | [2]; at 3.7 µM -13% | [3]; at 1.2 µM 41% | [3]; [14] 50% | [4]; at 1.2 µM -24% | [4]; at 3.7 µM -37% | [4]; [14] 12% | [4]; at 11.0 µM 68% | [5]; at 1.2 µM -77% | [5]; at 3.7 µM -66% | [5]; at 11.0 µM 43% | [5]; at 100.0 µM 61% | [6]; [14] 10% | [7]; at 1.2 µM -26% | [7]; at 3.7 µM 0% | [8]; [14] 10% | [8]; [15] -7% | [9]; at 1.2 µM -56% | [9]; at 3.7 µM -55% | [9]; [14] 15% | [9]; at 11.0 µM 66% | [9]; at 100.0 µM 69% | [10]; at 1.2 µM 7% | [10]; at 3.7 µM -10% | [11]; at 1.2 µM -39% | [11]; at 3.7 µM -34% | [11]; at 11.0 µM 34% | [12]; at 1.2 µM -3% | [12]; at 3.7 µM -11% | [13]; [14] 26%

From PubChem BioAssay (NCI)
